Columns and labels:
Assay in all cases: CellTox Green cytotoxicity fluorescence relative to DMSO vehicle (fold of vehicle RFU); higher = more cell death (loss of membrane integrity), active = 2 or more
CMK = test system: CMK
In short: (§1)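 MV4-11, CMK and Kasumi-1 cells were seeded at 4.0 × 10^4 cells per well in 96-well black optical-bottom plates, with CellTox Green reagent added at seeding. Single compounds from the Selleckchem apoptosis library, diluted in DMSO, were added at final 0.01, 0.1 and 1 µM (vehicle 0.1% DMSO), then incubated at 37 °C, 5% CO2 and read at 24, 48 and 72 h (Ex 485 nm, Em 520 nm). Cytotoxicity, reflecting loss of membrane integrity, is fluorescence expressed as fold of the DMSO vehicle.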

Kasumi-1 = test system: Kasumi-1
In short: as §1

MV4-11 = test system: MV4-11
In short: as §1

Measured: CellTox Green cytotoxicity fluorescence

CCOc1cc(C(C)(C)C)ccc1C1=N[C@@](C)(c2ccc(Cl)cc2)[C@@](C)(c2ccc(Cl)cc2)N1C(=O)N1CCN(CCCS(C)(=O)=O)CC1
inactive: CMK; 0.01 µM, 24 h 0.987 | CMK; 0.01 µM, 48 h 0.993 | CMK; 0.01 µM, 72 h 1.01 | CMK; 0.1 µM, 24 h 0.995 | CMK; 0.1 µM, 48 h 0.996 | CMK; 0.1 µM, 72 h 1 | CMK; 1 µM, 24 h 1.02 | CMK; 1 µM, 48 h 1.05 | CMK; 1 µM, 72 h 1.02 | Kasumi-1; 0.01 µM, 24 h 0.977 | Kasumi-1; 0.01 µM, 48 h 0.992 | Kasumi-1; 0.01 µM, 72 h 1.01 | Kasumi-1; 0.1 µM, 24 h 0.987 | Kasumi-1; 0.1 µM, 48 h 0.969 | Kasumi-1; 0.1 µM, 72 h 0.96 | Kasumi-1; 1 µM, 24 h 1.03 | Kasumi-1; 1 µM, 48 h 1.03 | Kasumi-1; 1 µM, 72 h 1.03

Nc1cccc2c1C(=O)N(C1CCC(=O)NC1=O)C2=O (stereo not drawn) [Pomalidomide]
inactive: CMK; 0.01 µM, 24 h 1 | CMK; 0.01 µM, 48 h 0.988 | CMK; 0.01 µM, 72 h 0.953 | CMK; 0.1 µM, 24 h 1.01 | CMK; 0.1 µM, 48 h 1.01 | CMK; 0.1 µM, 72 h 0.952 | CMK; 1 µM, 24 h 1.03 | CMK; 1 µM, 48 h 1.04 | CMK; 1 µM, 72 h 0.984 | Kasumi-1; 0.01 µM, 24 h 0.992 | Kasumi-1; 0.01 µM, 48 h 0.996 | Kasumi-1; 0.01 µM, 72 h 0.983 | Kasumi-1; 0.1 µM, 24 h 1.01 | Kasumi-1; 0.1 µM, 48 h 0.998 | Kasumi-1; 0.1 µM, 72 h 0.985 | Kasumi-1; 1 µM, 24 h 1.01 | Kasumi-1; 1 µM, 48 h 1.02 | Kasumi-1; 1 µM, 72 h 1 | MV4-11; 0.01 µM, 24 h 0.981 | MV4-11; 0.01 µM, 48 h 0.995 | MV4-11; 0.01 µM, 72 h 0.992 | MV4-11; 0.1 µM, 24 h 1.04 | MV4-11; 0.1 µM, 48 h 1.01 | MV4-11; 0.1 µM, 72 h 0.983 | MV4-11; 1 µM, 24 h 1.01 | MV4-11; 1 µM, 48 h 0.968 | MV4-11; 1 µM, 72 h 0.96

CCCCCCCCCCCC1=C(O)C(=O)C=C(O)C1=O [Embelin]
inactive: CMK; 0.01 µM, 24 h 1.03 | CMK; 0.01 µM, 48 h 1.04 | CMK; 0.01 µM, 72 h 1.09 | CMK; 0.1 µM, 24 h 0.994 | CMK; 0.1 µM, 48 h 0.99 | CMK; 0.1 µM, 72 h 0.973 | CMK; 1 µM, 24 h 0.986 | CMK; 1 µM, 48 h 1.04 | CMK; 1 µM, 72 h 1.05 | Kasumi-1; 0.01 µM, 24 h 0.991 | Kasumi-1; 0.01 µM, 48 h 0.988 | Kasumi-1; 0.01 µM, 72 h 0.992 | Kasumi-1; 0.1 µM, 24 h 1.01 | Kasumi-1; 0.1 µM, 48 h 0.999 | Kasumi-1; 0.1 µM, 72 h 0.996 | Kasumi-1; 1 µM, 24 h 1.02 | Kasumi-1; 1 µM, 48 h 1.03 | Kasumi-1; 1 µM, 72 h 1.04 | MV4-11; 0.01 µM, 24 h 1.01 | MV4-11; 0.01 µM, 48 h 1 | MV4-11; 0.01 µM, 72 h 1 | MV4-11; 0.1 µM, 24 h 1 | MV4-11; 0.1 µM, 48 h 0.999 | MV4-11; 0.1 µM, 72 h 1 | MV4-11; 1 µM, 24 h 1.02 | MV4-11; 1 µM, 48 h 1 | MV4-11; 1 µM, 72 h 1.01

Nc1nc(F)nc2c1ncn2[C@@H]1O[C@H](CO)[C@@H](O)[C@@H]1O [Fludarabine]
inactive: CMK; 0.01 µM, 24 h 1 | CMK; 0.01 µM, 48 h 1 | CMK; 0.01 µM, 72 h 1 | CMK; 0.1 µM, 24 h 0.981 | CMK; 0.1 µM, 48 h 0.982 | CMK; 0.1 µM, 72 h 0.939 | CMK; 1 µM, 24 h 0.976 | CMK; 1 µM, 48 h 0.961 | CMK; 1 µM, 72 h 0.907 | Kasumi-1; 0.01 µM, 24 h 0.951 | Kasumi-1; 0.01 µM, 48 h 0.991 | Kasumi-1; 0.01 µM, 72 h 0.986 | Kasumi-1; 0.1 µM, 24 h 0.99 | Kasumi-1; 0.1 µM, 48 h 0.99 | Kasumi-1; 0.1 µM, 72 h 0.984 | Kasumi-1; 1 µM, 24 h 1.02 | Kasumi-1; 1 µM, 48 h 1.01 | Kasumi-1; 1 µM, 72 h 1.03 | MV4-11; 0.01 µM, 24 h 0.938 | MV4-11; 0.01 µM, 48 h 0.968 | MV4-11; 0.01 µM, 72 h 0.976 | MV4-11; 0.1 µM, 24 h 0.992 | MV4-11; 0.1 µM, 48 h 0.985 | MV4-11; 0.1 µM, 72 h 0.98 | MV4-11; 1 µM, 24 h 0.994 | MV4-11; 1 µM, 48 h 0.984 | MV4-11; 1 µM, 72 h 1.01

Cc1cccc(CC(=O)N2CCc3c2ccc(-c2cn(C)c4ncnc(N)c24)c3F)n1
inactive: CMK; 0.01 µM, 24 h 0.981 | CMK; 0.01 µM, 48 h 0.975 | CMK; 0.01 µM, 72 h 0.966 | CMK; 0.1 µM, 24 h 1 | CMK; 0.1 µM, 48 h 0.997 | CMK; 0.1 µM, 72 h 1 | CMK; 1 µM, 24 h 1 | CMK; 1 µM, 48 h 1.05 | CMK; 1 µM, 72 h 0.907 | Kasumi-1; 0.01 µM, 24 h 1.03 | Kasumi-1; 0.01 µM, 48 h 1.02 | Kasumi-1; 0.01 µM, 72 h 1.02 | Kasumi-1; 0.1 µM, 24 h 1.01 | Kasumi-1; 0.1 µM, 48 h 1.02 | Kasumi-1; 0.1 µM, 72 h 1.04 | Kasumi-1; 1 µM, 24 h 1.03 | Kasumi-1; 1 µM, 48 h 1.03 | Kasumi-1; 1 µM, 72 h 1.04 | MV4-11; 0.01 µM, 24 h 1.04 | MV4-11; 0.01 µM, 48 h 1.04 | MV4-11; 0.01 µM, 72 h 1.06 | MV4-11; 0.1 µM, 24 h 1.02 | MV4-11; 0.1 µM, 48 h 1.01 | MV4-11; 0.1 µM, 72 h 1.02 | MV4-11; 1 µM, 24 h 1.03 | MV4-11; 1 µM, 48 h 1.03 | MV4-11; 1 µM, 72 h 1.04

NS(=O)(=O)C#Cc1ccccc1 [Pifithrin-m]
inactive: CMK; 0.01 µM, 24 h 0.969 | CMK; 0.01 µM, 48 h 0.96 | CMK; 0.01 µM, 72 h 0.939 | CMK; 0.1 µM, 24 h 1.01 | CMK; 0.1 µM, 48 h 1 | CMK; 0.1 µM, 72 h 0.998 | CMK; 1 µM, 24 h 1 | CMK; 1 µM, 48 h 1.04 | CMK; 1 µM, 72 h 0.96 | Kasumi-1; 0.01 µM, 24 h 0.994 | Kasumi-1; 0.01 µM, 48 h 0.986 | Kasumi-1; 0.01 µM, 72 h 0.979 | Kasumi-1; 0.1 µM, 24 h 1 | Kasumi-1; 0.1 µM, 48 h 0.98 | Kasumi-1; 0.1 µM, 72 h 0.98 | Kasumi-1; 1 µM, 24 h 0.987 | Kasumi-1; 1 µM, 48 h 0.985 | Kasumi-1; 1 µM, 72 h 0.983 | MV4-11; 0.01 µM, 24 h 0.989 | MV4-11; 0.01 µM, 48 h 1 | MV4-11; 0.01 µM, 72 h 1 | MV4-11; 0.1 µM, 24 h 0.994 | MV4-11; 0.1 µM, 48 h 0.987 | MV4-11; 0.1 µM, 72 h 0.979 | MV4-11; 1 µM, 24 h 1.02 | MV4-11; 1 µM, 48 h 1.02 | MV4-11; 1 µM, 72 h 1.03

— the supplement of paper PMC7595190
